In PubChem BioAssay (NCATS):
Records with an inconclusive call do not appear. Calls of active or inactive are those of the source. Calls come from the whole dose curve; as a rule, active = well fitted curve in the direction sought with a large enough effect in the repeat runs; inconclusive = weak or mixed curves; inactive = no such curve, though single readings can be large; an effect the other way counts as inactive or inconclusive.

Assays:
[1] = biological target: Cytochrome P450 2D6 (Homo sapiens) (UniProt P10635); assay: Cytochrome P450 family 2 subfamily D member 6 (CYP2D6) small molecule antagonists: luciferase biochemical (cell-free) qHTS assay (AID 1645840)
Sequence of Cytochrome P450 2D6 (Homo sapiens) (P10635 whole entry, looked up): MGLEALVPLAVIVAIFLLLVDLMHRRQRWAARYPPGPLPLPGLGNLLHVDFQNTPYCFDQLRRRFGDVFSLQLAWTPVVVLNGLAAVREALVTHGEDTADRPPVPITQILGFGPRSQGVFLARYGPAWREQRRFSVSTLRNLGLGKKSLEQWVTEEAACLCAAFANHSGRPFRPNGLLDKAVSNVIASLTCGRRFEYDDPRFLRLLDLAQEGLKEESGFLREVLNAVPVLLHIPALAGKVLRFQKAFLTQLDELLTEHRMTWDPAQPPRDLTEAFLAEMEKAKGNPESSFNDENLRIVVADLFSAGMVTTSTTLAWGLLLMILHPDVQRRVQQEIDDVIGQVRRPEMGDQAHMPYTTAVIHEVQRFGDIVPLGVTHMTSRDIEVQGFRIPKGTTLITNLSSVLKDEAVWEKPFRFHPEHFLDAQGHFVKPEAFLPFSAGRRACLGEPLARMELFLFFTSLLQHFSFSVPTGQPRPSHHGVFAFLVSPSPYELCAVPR
Method in brief: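 P450-Glo luminescent screen: recombinant CYP2D6 enzyme–proluciferin substrate mix preincubated with compound 10 min at room temperature, then NADPH regeneration added for 1 h at room temperature. Detection reagent added for 20 min; luciferin light read as relative luminescence units.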

[2] = biological target: Cytochrome P450 2C9 (Homo sapiens) (UniProt P11712); assay: Cytochrome P450 family 2 subfamily C member 9 (CYP2C9) small molecule antagonists: luciferase biochemical (cell-free) qHTS assay (AID 1645842)
Sequence of Cytochrome P450 2C9 (Homo sapiens) (P11712 whole entry, looked up): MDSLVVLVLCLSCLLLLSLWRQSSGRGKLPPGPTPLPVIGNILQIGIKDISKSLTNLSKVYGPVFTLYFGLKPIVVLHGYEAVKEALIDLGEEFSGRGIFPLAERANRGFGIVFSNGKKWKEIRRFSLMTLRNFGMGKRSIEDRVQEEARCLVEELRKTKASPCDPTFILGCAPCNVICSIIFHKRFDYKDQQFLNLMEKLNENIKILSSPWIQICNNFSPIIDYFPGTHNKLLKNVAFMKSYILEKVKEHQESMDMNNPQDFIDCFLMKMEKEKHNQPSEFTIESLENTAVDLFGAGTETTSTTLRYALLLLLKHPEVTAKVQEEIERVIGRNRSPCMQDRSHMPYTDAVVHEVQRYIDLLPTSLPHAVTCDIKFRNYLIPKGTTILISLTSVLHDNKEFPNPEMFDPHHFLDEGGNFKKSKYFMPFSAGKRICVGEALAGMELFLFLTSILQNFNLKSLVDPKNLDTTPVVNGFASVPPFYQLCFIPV
Method in brief: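 Luminescence, after 20 min with luciferin detection reagent, reflected CYP2C9 turnover during a 1 h NADPH-driven reaction at 37C. Enzyme-substrate mix contained 0.4% bovine serum albumin and was preincubated with compound 10 min at room temperature.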
Note: nearly all actives have a fitted effect of over 55% in size.
Potency is the fitted concentration of half-maximal effect.

Compound | Potency [1] | Potency [2]
Cc1ccc(Nc2nc3ccccc3c3nnc(C)n23)c(C)c1 | inactive | 5.35 µM (active)
CCC(C)Nc1cc(C(=O)NC2CC3CCC(C2)N3c2ccc(C(=O)C3CC3)cn2)c(C)cc1C(N)=O (centres undefined) | inactive | 8.49 µM (active)
CCc1ccc(-n2c(SCc3cccc(F)c3)nc3[nH]ncc3c2=O)cc1 | 12 µM (active) | 12 µM (active)
COc1ccccc1CNC(=O)CCC1N=C2c3ccccc3N=C(SCC(=O)NCCc3ccc(OC)c(OC)c3)N2C1=O (centres undefined) | inactive | 0.301 µM (active)
CC1=C(C(=O)NCc2cncn2C)C(c2ccccc2Cl)N=C(Nc2nc3ccccc3o2)N1 (centres undefined) | 9.52 µM (active) | 7.56 µM (active)
C[C@H](O[C@H]1OCCN(Cc2n[nH]c(=O)[nH]2)[C@H]1c1ccc(F)cc1)c1cc(C(F)(F)F)cc(C(F)(F)F)c1 | 10.7 µM (active) | 9.52 µM (active)
Cc1ccc(C2=CC(c3ccccc3F)n3c(nc4ccccc43)N2)cc1C (centres undefined) | 10.7 µM (active) | 6.01 µM (active)
Cc1ccc(C)c(Nc2nc3nonc3nc2Nc2cccc(C)c2C)c1 | 10.7 µM (active) | inactive
COc1ccc(Cn2c(CCC(=O)Nc3cccc(OC)c3)nc3cccnc32)cc1 | 2.68 µM (active) | 4.77 µM (active)
Cc1oc(-c2cccc(Cl)c2)nc1Cn1c(SCc2ccccc2F)nc2ccncc21 | 4.77 µM (active) | 7.56 µM (active)
CCOC(=O)c1ccc(NC(=O)CCn2c(=O)c3cccn3c3cccnc32)cc1 | inactive | 10.7 µM (active)
COc1ccc(NC(=O)CSc2nc(-c3cccs3)cc(C(F)(F)F)n2)cc1OC | inactive | inactive
COc1ccc(C(Nc2ccccn2)c2ccc3ccc(C)nc3c2O)cc1C (centres undefined) | 21.3 µM (active) | 2.68 µM (active)
CCc1ccc(-c2nc(CSCC(=O)NCc3ccc(C)cc3)c(C)o2)cc1 | 15.1 µM (active) | 2.68 µM (active)
CCN(CC)S(=O)(=O)c1ccc2c(c1)nc(CN(C)C(=O)Nc1cccc(Cl)c1)n2C | 26.8 µM (active) | 0.849 µM (active)
O=c1c2c(on1Cc1ccccc1)CCNCC2 | inactive | 10.7 µM (active)

Compound | Potency [1] | Potency [2]
CCCOCc1cc(CN2CCN(c3ccccc3OC)CC2)c(O)c2ncccc12 | 13.5 µM (active) | 7.56 µM (active)
COc1ccc(CN(C2CCCCC2)[S+](=O)([O-])c2ccc(C)cc2)cc1OC | inactive | 3.79 µM (active)
Cc1ccc(C)c(NC(=O)C2CCN(S(=O)(=O)c3c(C)noc3/C=C/c3cccs3)CC2)c1 | 2.39 µM (active) | 0.849 µM (active)
COc1ccc(C(=O)Oc2ccc(C(c3c(C)[nH][nH]c3=O)c3c(C)[nH][nH]c3=O)cc2)cc1 | inactive | 10.7 µM (active)
CC1=C(C(=O)Nc2nnc(C)s2)C(c2ccccc2Cl)N=C(Nc2nc3ccccc3o2)N1 (centres undefined) | inactive | 9.52 µM (active)
CCOC(=O)N1CCc2c(sc3c2c(=O)n(Cc2ccccc2)c(=O)n3CC(=O)Nc2cccc(C)c2)C1 | 1.51 µM (active) | 4.25 µM (active)
Cc1cccc(NC(c2cccc(Cl)c2)c2ccc3cccnc3c2O)n1 (centres undefined) | inactive | 28.2 µM (active)
COc1ccc(-n2nc3c(N4CCCC(C(=O)NCc5cccc(F)c5)C4)nnc(C)c3c2C)cc1 (centres undefined) | 1.69 µM (active) | 8.49 µM (active)
COC(=O)c1c(SCC(=O)Nc2cc(C)cc(C)c2)[nH]c2ccccc2c1=O | inactive | 21.3 µM (active)
COc1ccc2c(CNCCc3ccccc3OC)c(C(=O)O)n(Cc3ccc(F)cc3Cl)c2c1 | 12 µM (active) | 12 µM (active)
COc1cccc(NC(=O)Cn2c(=O)n(CC(=O)NCc3ccc(C)cc3)c(=O)c3sccc32)c1 | 0.107 µM (active) | 6.01 µM (active)
COc1ccc(Cn2ccnc2SCC(=O)Nc2nc3ccccc3s2)cc1 | 9.52 µM (active) | 2.39 µM (active)
Cc1ccc(NC(=O)Cn2c(=O)n(CCC(=O)NCc3ccc4c(c3)OCO4)c(=O)c3sccc32)c(C)c1 | 1.69 µM (active) | 2.13 µM (active)
CCN1CCN(CCCNC(=O)c2cc3c(s2)-c2c(C)cccc2OC3)CC1 | 10.7 µM (active) | inactive
CN1C(=O)c2ccccc2Sc2ccc(NC(=O)Cc3ccc(Cl)cc3)cc21 | 6.01 µM (active) | 12 µM (active)
CCc1ccc(-n2c(SCc3ccccc3C)nc3[nH]ncc3c2=O)cc1 | 9.52 µM (active) | 19 µM (active)
